# BAZ2B block – BAZ2B (human) inhibition. Q9UIF8. Potency, µM (titrated, usually from 114 µM), without a hit: top-dose activity change, negative = inhibition, most hits filed as inhibitors. AlphaScreen BAZ2B-H3K14Ac peptide displacement. 4.4% of 360,000 active; note: % is set by controls: 0 for no effect and ±100 for the full control effect; nearly all actives have a fitted effect of over 60% in size
#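 Protein-peptide AlphaScreen: BAZ2B 50 nM, b-H3K14Ac 50 nM, 1x PBS pH 7.4 + 0.01% Tween-20. Preincubation 30 min RT; cpd 30 min RT (top 110 uM); beads 20 min RT, light-protected.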
# GLS inhibitor – glutaminase GLS (human) inhibition; O94925; GLS enzymatic activity, qHTS titration; Potency, µM (highest dose often 45.5 µM), inactives show top-dose activity change, negative = inhibition, usual class: inhibitors; 0.21% of 410,000 active; AID 624170; note: % is set by controls: 0 for no effect and ±100 for the full control effect
#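 hKGA; 45 mM KH2PO4 pH 8.2 + 0.02% Tween-20; cpd via pin tool; 1 mM Gln soln; GluOx/HRP/Amplex Red; RT 30 min; fluor. t0 & final.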
# G9a inh – inhibitors of human histone lysine methyltransferase G9a. Q96KQ7. G9a H3K9 monomethylation, AlphaScreen, 2 h. Potency, µM (top dose mostly 102 µM), without a hit: at the highest dose activity, negative = inhibition, actives largely listed as inhibitors. 8.8% of 350,000 active. AID 504332; note: % is set by controls: 0 for no effect and ±100 for the full control effect; nearly all actives have a fitted effect of over 75% in size
#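 Compounds were preincubated with 20 nM G9a for 15 min, after which biotinylated H3K9 peptide (500 nM) and SAM (20 uM) started a 2 h room-temperature reaction. Monomethylated product was quantified by antibody-based AlphaScreen chemiluminescence.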
# L3MBTL1 inh – inhibitors of human L3MBTL1. Q9Y468. AlphaScreen L3MBTL1–H3K9me1 peptide binding. Potency, µM (highest dose often 57.1 µM), inactives show at the highest dose activity, negative = inhibition, hits mostly inhibitors. 0.66% of 230,000 active. AID 485360; note: % is set by controls: 0 for no effect and ±100 for the full control effect; nearly all actives have a fitted effect of over 60% in size
#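 L3MBTL1 (50 nM) pre-complexed 30 min with biotinylated H3(1-15)K9me1 peptide (75 nM), then compounds added for 30 min at room temperature; AlphaScreen streptavidin donor/nickel chelate acceptor beads (10 ug/mL final) read after 30 min dark incubation.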
# JMJD2A Tudor inh – JMJD2A Tudor domain (human) inhibition | AID 504339 | AlphaScreen JMJD2A-Tudor / H3K4me3 peptide binding | 4.4% of 390,000 active | O75164 | Potency, µM (titrated, usually from 114 µM), inactives show at the highest dose activity change, negative = inhibition, usual class: inhibitors; note: % is set by controls: 0 for no effect and ±100 for the full control effect; nearly all actives have a fitted effect of over 50% in size
# HP1b binding inh – HP1-beta chromodomain-methylated histone interaction inhibition; AID 540317; P83916; Potency, µM (highest dose often 114 µM), for inactives: at the top dose activity change, negative = inhibition, actives largely listed as inhibitors; AlphaScreen HP1-beta / biotin-H3K9me3 peptide binding; 0.56% of 390,000 active; note: nearly all actives have a fitted effect of over 70% in size
#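 Compound inhibition of the preformed complex between 50 nM HP1-beta and 50 nM biotinylated H3K9me3 peptide was read by AlphaScreen. Buffer was PBS pH 7.4 with 0.01% Tween-20. Incubations ran 30 min at room temperature, with 10 ug/mL donor/acceptor beads.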
# Starred values were filed as active, the others as inactive; ? = inconclusive; · = no result shown; [ ] = another dose, or the depositor's remark. Most compounds without a hit are left out; they make up all but 10% or so of the library. Calls come from the whole dose curve; as a rule, active = well fitted curve in the direction sought with a large enough effect; inconclusive = small, poorly fitted or top-dose-only effect, or another doubt; inactive = no such curve, though single readings can be large; an effect the other way counts as inactive or inconclusive. Potency is the fitted concentration of half-maximal effect.
SMILES,BAZ2B block,GLS inhibitor,G9a inh,L3MBTL1 inh,JMJD2A Tudor inh,HP1b binding inh
COc1ccc(C=O)cc1COc1ccc2c(c1)OCO2,?,1.1%,9.0%[0.501 µM],-17.5%,7.08µM*,-30.4%
COc1cc(/C=C2/C(=N)N3N=C(CC(=O)N4CCOCC4)SC3=NC2=O)ccc1OCc1ccccc1F,?,-0.1%,12.9%,·,-26.0%,38.5%
N#CNc1nc(O)cc(=O)[nH]1,-10.0%,-33.6%,50.1µM*,?,-28.1%,32.0%
COc1ccccc1C(=O)N(Cc1ccco1)Cc1ccccc1F,?,-13.7%,-23.1%[59 µM],·,-31.1%,-2.6%
O=C(Nc1nnc(-c2cccs2)o1)c1ccco1,35.5µM*,-4.7%,10µM*,·,44.7µM*,44.6%
O=C(O)c1ccc(Nc2nc3ccc(Cl)cc3[nH]2)cc1,?,14.5%,44.7µM*,-1.3%,?,3.2%
CCN1/C(=C2\C(=O)N(C)C(=S)N2C)C=Cc2cc(C)ccc21,44.7µM*,45.4%,10µM*,-23.5%,50.1µM*,-66.0%
O=C(CSc1ncc(-c2ccccc2)n1C1CCCC1)N1CCc2ccccc21,?,-3.8%,31.6µM*,-10.2%,-26.4%,-8.4%
CC1CCN(C(=O)COc2ccc(Nc3ccccc3)cc2)CC1,-38.8%,?,50.1µM*,?,?,-19.6%
O=C(Nc1cccc([N+](=O)[O-])c1)c1ccncc1,1.3%,-2.4%,9.5%[59 µM],2.5%,-4.1%,27.4%
CN1/C(=C/c2cccc[n+]2CCO)Sc2ccccc21,56.2µM*,2.8%,44.7µM*,2.5%,?,-13.0%
COc1ccc(OC)c(NC(=O)C(C)n2c(=O)c(-c3ccccc3NC(C)=O)nc3ccccc32)c1 (stereo not given),2.4%,-15.7%,-4.6%[59 µM],·,-15.6%,33.2%
Cc1ccc2scc(N3CCCC(C)C3)c(=O)c2c1 (stereo not given),-28.6%,6.5%,?,·,?,9.0%
CN(C)c1ccc(NC(=O)c2ccc(Cn3cc([N+](=O)[O-])cn3)cc2)cc1,25.1µM*,13.6%,14.1µM*,·,50.1µM*,44.7µM*
c1c[nH]c(CN2CCN(Cc3ncc[nH]3)CC2)n1,·,-13.8%,·,·,14.1µM*,23.1%
CCCn1c(=O)c2sccc2n2c(CCCC(=O)N3CCN(c4ccccc4OC)CC3)nnc12,7.2%,4.6%,16.2%[59 µM],·,-2.9%,73.5%
C/C(=N\NC(=O)Cc1ccccc1)c1cccnc1,-13.0%,2.6%,0.9%[0.501 µM],·,-7.1%,36.6%
CN(C)CCCN(C(=O)COc1ccccc1)c1nc2cc3c(cc2s1)OCCO3,-16.8%,11.6%,·,·,-18.8%,11.5%[57 µM]
O=C(CCN1Cc2ccccc2C1)c1ccc2c(c1)OCCO2,-11.9%,39.6%,8.91µM*,0.8%,?,13.6%
O=C(NC1CCN(C(=S)NCc2ccco2)CC1)C1CCCCC1,10.0%,?,?,-4.3%,-1.1%,3.9%
C/C(=N\Nc1ccccc1)c1cccc(N)c1,?,-12.2%,8.91µM*,-4.9%,?,?
Oc1ccc(C=NNc2ccccn2)c(O)c1,·,35.1%,·,·,20µM*,12.9%
CCN(CC)C(=O)c1c(NC(=O)c2ccccc2F)sc2c1CCC(C(C)(C)C)C2 (stereo not given),10.6%,0.4%,-39.3%[59 µM],·,2.8%,33.7%
O=C(CSc1nnc(-c2ccccc2)c(-c2ccccc2)n1)NCCc1ccccc1,?,4.0%,?,·,?,-8.3%
Cc1ccc(NC(=S)N(CCCN2CCOCC2)Cc2ccco2)cc1C,?,2.0%,-29.5%,9.5%,-19.7%,11.4%
SMILES,BAZ2B block,GLS inhibitor,G9a inh,L3MBTL1 inh,JMJD2A Tudor inh,HP1b binding inh
COc1ccc(N(CC(=O)Nc2ccccc2C(=O)O)S(=O)(=O)c2ccc(C)c([N+](=O)[O-])c2)cc1,?,0.6%,39.8µM*,-8.1%,-25.8%,23.3%
COC(=O)c1ccc(NC(=O)CSc2nc(C)cc(C)c2C(=O)Nc2ccccc2)cc1,5.8%,3.0%,0.8%[59 µM],·,-15.9%,13.5%
CC(Cc1ccc(O)c(O)c1)C(C)Cc1ccc(O)c(O)c1 (stereo not given),·,-26.3%,·,·,22.4µM*,?
CCCCC(=O)OCC(=O)[C@]1(O)Cc2c(O)c3c(c(O)c2[C@H](OC2CC(NC(=O)C(F)(F)F)C(O)C(C)O2)C1)C(=O)c1c(OC)cccc1C3=O (stereo not given in full),·,10.0%,8.91µM*,·,·,·
Cc1cccc(N2C(=O)c3ccc(C(=O)Nc4ccccn4)cc3C2=O)c1,-14.1%[57.1 µM],2.7%,-1.1%,·,-17.2%,35.0%
CCc1ccc(NC(=O)CSc2nc3c(sc4ccccc43)c(=O)n2CCN(CC)CC)cc1,-27.3%,1.6%,2.1%[59 µM],·,-16.3%,22.2%
O=c1c(N2CCN(c3cccc(C(F)(F)F)c3)CC2)csc2ccccc12,-20.4%,9.5%,?,·,44.7µM*,-11.2%
Nc1nc(NC(=O)/C=C\C(=O)O)nn1-c1ccccc1,22.4µM*,-1.7%,3.5%,·,-16.5%[11.4 µM],43.2%
CCC(CC)NC(=O)CSc1ccc(S(=O)(=O)N2CCCCC2)cn1,49.8%,0.7%,50.1µM*,1.2%,-4.8%,28.1%
CCCNC(=O)N1CCN(S(=O)(=O)c2ccc3c(ccn3C)c2)CC1,-1.8%,-5.0%,10.3%[59 µM],·,-20.1%,20.3%[57 µM]
O=C(CCC(=O)N1Cc2ccccc2Oc2ncccc21)NCc1ccccc1Cl,-15.8%[57.1 µM],-11.2%,-16.1%[59 µM],·,-5.8%,11.4%
CCc1ccc(O)c(N=Cc2ccccc2O)c1,?,0.8%,?,·,?,18.1%
COc1ccc(C2Nc3ccccc3C(=O)N2C2CCCC2)cc1COc1ccc(NC(C)=O)cc1 (stereo not given),·,·,·,·,50.1µM*,·
CCN(CC)c1ccc(Nc2nc(Cl)ncc2Br)cc1,35.5µM*,37.0%,10µM*,·,28.2µM*,?
Cc1cccc(NC(=O)CSc2nc3c([nH]c4ccccc43)c(=O)n2-c2ccc(F)cc2)c1C,-0.5%,7.3%,-7.3%[59 µM],·,5.2%,13.3%[57 µM]
CCS(=O)(=O)c1ccccc1C(=O)NC1CCCc2ccccc21 (stereo not given),-1.2%,0.0%,39.8µM*,·,-6.4%,-2.4%
O=C(Cn1c(=O)oc2cc(S(=O)(=O)N3CCCCCC3)ccc21)Nc1cccc(C(F)(F)F)c1,2.2%,-26.4%,-30.6%[59 µM],·,-12.2%,18.0%
COc1cc(-c2ccccc2)[nH]c(=S)n1,?,-15.4%,26.7%[2.33 µM],8.7%,-12.1%,58.0%
